# Records with an inconclusive call do not appear. Active and inactive are the calls of the source. Rule for the calls: active = hit-call score of the fitted dose curve at least 0.9, where 1 is the maximum; inconclusive = response in the unintended direction; inactive = score below 0.9.
# Legend:
# [1] = molecular target: sheep Cyclooxygenase-1 (Cox1), PTGS1 (gene 443551) (UniProt P05979); assay: NVS_ENZ_oCOX1: NovaScreen (NVS) Enzymatic Assay for sheep Cyclooxygenase-1 (Cox1) (AID 2283239);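 note: actives reduce cyclooxygenase activity so potencies are for inhibitors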
# sheep Cyclooxygenase-1 (Cox1), PTGS1 (gene 443551), sequence (P05979 whole entry, looked up): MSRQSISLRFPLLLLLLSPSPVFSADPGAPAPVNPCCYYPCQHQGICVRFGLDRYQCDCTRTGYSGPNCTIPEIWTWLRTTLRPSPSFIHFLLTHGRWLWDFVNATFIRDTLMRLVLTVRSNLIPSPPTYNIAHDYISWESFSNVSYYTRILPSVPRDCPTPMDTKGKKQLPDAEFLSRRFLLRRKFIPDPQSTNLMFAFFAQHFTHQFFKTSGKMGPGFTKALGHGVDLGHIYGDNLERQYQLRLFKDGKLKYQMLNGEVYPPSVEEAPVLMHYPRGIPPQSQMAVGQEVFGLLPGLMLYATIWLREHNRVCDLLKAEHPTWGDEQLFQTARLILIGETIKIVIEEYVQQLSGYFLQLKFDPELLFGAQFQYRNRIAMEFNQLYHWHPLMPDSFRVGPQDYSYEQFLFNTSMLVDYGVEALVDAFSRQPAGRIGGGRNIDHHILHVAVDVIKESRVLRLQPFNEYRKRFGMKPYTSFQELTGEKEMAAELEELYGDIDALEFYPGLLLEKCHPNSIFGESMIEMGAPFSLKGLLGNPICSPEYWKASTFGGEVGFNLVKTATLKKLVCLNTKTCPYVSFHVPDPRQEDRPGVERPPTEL
# Procedure, shortened: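 COX1 from ovine seminal vesicles, activity read colorimetrically about 0.66 h after dosing. Primary screen in duplicate at 25 uM; actives retested in concentration series; loss of signal fitted versus DMSO.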
# [2] = molecular target: rabbit Imidazoline 2 Central (I2C), CKB (gene 100009085) (UniProt P00567); assay: NVS_ENZ_rabI2C: NovaScreen (NVS) Enzymatic Assay for rabbit Imidazoline 2 Central (I2C) (AID 2283228)
# rabbit Imidazoline 2 Central (I2C), CKB (gene 100009085), sequence (P00567 whole entry, looked up): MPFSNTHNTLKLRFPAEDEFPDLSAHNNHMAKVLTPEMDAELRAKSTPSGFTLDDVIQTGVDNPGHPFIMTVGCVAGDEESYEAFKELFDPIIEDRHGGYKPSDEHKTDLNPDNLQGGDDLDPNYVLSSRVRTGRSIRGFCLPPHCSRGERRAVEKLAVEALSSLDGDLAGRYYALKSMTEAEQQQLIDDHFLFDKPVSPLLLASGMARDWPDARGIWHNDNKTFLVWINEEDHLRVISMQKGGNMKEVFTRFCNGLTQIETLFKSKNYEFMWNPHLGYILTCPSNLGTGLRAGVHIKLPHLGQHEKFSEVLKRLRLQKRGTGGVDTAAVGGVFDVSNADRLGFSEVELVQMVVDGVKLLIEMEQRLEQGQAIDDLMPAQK
# Procedure, shortened: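 Rabbit brain membranes, cell-free; readout by filter-based scintillation counting 1.5 hours after dosing, loss of signal vs DMSO. Initial duplicate test at 25 uM, then concentration-response with 50 uM top concentration.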
# [3] = molecular target: human Vascular Endothelial Growth Factor Receptor 3 (VEGFR3), FLT4 (gene 2324) (UniProt P35916); assay: NVS_ENZ_hVEGFR3: NovaScreen (NVS) Enzymatic Assay for human Vascular Endothelial Growth Factor Receptor 3 (VEGFR3) (AID 2283229)
# human Vascular Endothelial Growth Factor Receptor 3 (VEGFR3), FLT4 (gene 2324), sequence (P35916 whole entry, looked up): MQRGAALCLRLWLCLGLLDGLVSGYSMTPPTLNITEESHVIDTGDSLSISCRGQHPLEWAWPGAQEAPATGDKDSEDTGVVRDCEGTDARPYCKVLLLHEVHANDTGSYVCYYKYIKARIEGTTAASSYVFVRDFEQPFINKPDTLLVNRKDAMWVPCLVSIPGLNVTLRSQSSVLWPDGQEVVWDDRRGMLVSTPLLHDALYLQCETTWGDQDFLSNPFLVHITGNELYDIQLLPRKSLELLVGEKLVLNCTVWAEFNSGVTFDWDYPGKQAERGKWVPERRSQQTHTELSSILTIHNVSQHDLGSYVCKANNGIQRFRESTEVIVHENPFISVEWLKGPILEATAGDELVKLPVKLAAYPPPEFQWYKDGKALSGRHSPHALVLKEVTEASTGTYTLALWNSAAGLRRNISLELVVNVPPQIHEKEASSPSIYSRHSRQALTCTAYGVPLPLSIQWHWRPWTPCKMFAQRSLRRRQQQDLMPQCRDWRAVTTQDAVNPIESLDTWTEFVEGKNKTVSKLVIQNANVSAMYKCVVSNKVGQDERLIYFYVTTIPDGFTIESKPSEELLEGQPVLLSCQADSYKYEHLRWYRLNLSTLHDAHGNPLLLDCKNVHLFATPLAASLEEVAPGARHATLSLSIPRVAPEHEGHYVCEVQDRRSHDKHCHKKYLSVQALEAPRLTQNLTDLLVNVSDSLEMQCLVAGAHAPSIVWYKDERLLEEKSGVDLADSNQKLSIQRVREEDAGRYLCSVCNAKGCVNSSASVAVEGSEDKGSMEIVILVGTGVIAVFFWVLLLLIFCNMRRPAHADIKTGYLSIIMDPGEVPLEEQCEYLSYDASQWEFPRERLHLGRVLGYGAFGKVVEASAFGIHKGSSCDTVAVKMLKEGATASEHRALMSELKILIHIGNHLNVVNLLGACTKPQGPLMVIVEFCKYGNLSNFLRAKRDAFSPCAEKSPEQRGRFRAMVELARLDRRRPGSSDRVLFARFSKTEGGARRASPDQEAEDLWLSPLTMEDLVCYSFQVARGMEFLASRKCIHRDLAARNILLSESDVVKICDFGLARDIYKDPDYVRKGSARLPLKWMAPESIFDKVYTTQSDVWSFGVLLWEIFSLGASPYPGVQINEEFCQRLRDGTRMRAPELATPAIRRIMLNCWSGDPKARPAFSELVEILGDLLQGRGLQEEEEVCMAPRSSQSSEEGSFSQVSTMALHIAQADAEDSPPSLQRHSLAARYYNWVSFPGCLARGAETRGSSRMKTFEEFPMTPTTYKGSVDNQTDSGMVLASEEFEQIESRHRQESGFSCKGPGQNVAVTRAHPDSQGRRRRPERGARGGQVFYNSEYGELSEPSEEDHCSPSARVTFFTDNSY
# Protocol: NVS_ENZ_hVEGFR3 is a biochemical, single-readout assay that uses extracted gene-proteins in a cell-free assay. Measurements were taken 1 hour after chemical dosing in a 96-well plate.NVS_ENZ_hVEGFR3 is one of one assay component(s) measured or calculated from the NVS_ENZ_hVEGFR3 assay. It is designed to make measurements of enzyme activity, a form of enzyme reporter, as detected with fluorescence intensity signals by Fluorescence and electrophoretic mobility shift technology.Data from the assay component NVS_ENZ_hVEGFR3 was analyzed into 1 assay endpoint. This assay endpoint, NVS_ENZ_hVEGFR3, was analyzed in the positive analysis fitting direction relative to DMSO as the negative control and baseline of activity. Using a type of enzyme reporter, loss-of-signal activity can be used to understand changes in the enzymatic activity as they relate to the gene FLT4. Furthermore, this assay endpoint can be referred to as a primary readout, because this assay has produced multiple assay endpoints where this one serves a enzymatic activity function. To generalize the intended target to other relatable targets, this assay endpoint is annotated to the kinase intended target family, where the subfamily is receptor tyrosine kinase. […]
# [4] = molecular target: rat Constitutive Nitric Oxide Synthase (CNOS), Nos1 (gene 24598) (UniProt P29476); assay: NVS_ENZ_rCNOS: NovaScreen (NVS) Enzymatic Assay for rat Constitutive Nitric Oxide Synthase (CNOS) (AID 2283236)
# rat Constitutive Nitric Oxide Synthase (CNOS), Nos1 (gene 24598), sequence (P29476 whole entry, looked up): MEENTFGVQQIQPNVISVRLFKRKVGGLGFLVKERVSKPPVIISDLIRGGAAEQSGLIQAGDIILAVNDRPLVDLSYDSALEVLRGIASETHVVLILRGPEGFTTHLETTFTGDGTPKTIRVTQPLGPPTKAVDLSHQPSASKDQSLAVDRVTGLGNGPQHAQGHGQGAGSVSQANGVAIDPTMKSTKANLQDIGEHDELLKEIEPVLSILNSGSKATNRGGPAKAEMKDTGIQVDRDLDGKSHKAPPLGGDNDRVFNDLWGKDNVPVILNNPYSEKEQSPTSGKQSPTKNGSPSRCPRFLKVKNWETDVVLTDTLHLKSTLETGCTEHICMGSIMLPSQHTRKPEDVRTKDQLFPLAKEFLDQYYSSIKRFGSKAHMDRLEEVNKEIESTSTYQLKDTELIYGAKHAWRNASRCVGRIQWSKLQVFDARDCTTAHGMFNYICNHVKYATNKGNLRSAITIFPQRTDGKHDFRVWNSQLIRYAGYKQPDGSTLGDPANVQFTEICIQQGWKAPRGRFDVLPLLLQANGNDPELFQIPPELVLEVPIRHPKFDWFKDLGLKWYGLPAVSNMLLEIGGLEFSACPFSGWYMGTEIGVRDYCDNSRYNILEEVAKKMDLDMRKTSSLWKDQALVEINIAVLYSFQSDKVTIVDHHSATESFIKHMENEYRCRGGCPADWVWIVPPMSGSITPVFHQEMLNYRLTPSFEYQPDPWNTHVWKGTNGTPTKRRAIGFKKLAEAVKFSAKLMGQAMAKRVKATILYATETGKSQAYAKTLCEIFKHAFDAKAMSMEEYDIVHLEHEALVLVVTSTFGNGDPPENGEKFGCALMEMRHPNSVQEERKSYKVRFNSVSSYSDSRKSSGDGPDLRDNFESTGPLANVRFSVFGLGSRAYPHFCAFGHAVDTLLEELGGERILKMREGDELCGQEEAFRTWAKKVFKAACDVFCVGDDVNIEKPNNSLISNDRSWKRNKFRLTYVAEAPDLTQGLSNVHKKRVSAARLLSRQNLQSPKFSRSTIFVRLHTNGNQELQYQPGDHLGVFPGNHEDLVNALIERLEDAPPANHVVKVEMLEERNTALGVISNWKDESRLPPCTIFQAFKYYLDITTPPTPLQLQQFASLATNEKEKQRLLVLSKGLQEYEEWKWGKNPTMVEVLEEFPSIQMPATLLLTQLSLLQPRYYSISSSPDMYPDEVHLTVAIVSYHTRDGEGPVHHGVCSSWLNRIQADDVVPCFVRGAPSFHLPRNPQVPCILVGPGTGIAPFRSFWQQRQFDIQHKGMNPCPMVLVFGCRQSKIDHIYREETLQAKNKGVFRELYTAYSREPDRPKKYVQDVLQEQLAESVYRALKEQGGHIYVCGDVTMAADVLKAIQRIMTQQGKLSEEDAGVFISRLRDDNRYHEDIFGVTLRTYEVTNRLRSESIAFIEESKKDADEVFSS
# Procedure, shortened: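 Enzyme activity in rat brain membrane preparation, read 1 h after dosing by filter-based radiometric scintillation counting. Primary screen in duplicate at 25 uM; actives (e.g., ≥30% inhibition) then run in concentration-response up to 50 uM.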
smiles,measurement,setting,value
O=[Si]=O,outcome,[1],inactive
O=C(O)c1[nH]n(-c2ccc(S(=O)(=O)O)cc2)c(=O)c1N=Nc1ccc(S(=O)(=O)O)cc1,outcome,[2],inactive
same,outcome,[3],inactive
same,AC50,[4],9.33 µM (active)
Oc1ccc(O)cc1,outcome,[1],inactive
CCCCCCCCCCCCCCCCO,AC50,[3],46.6 µM (active)

# — PubChem BioAssay (EPA / NIEHS)
